C diff growth: inhibitors of Clostridium difficile growth; hit rate 0.25% among 86,000; AID 1259249; growth activity, negative = inhibition, % at 16 µg/mL (by protocol); Clostridium difficile clinical isolate growth, OD600, 24 h; active compounds read low;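 active = mean growth activity at or below -80% and every replicate also at or below -80%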
T cruzi growth: inhibitors of T. cruzi proliferation | hit rate 5.9% among 77,000 | T. cruzi beta-gal in NIH3T3, GalScreen luminescence, 90 h | inhibition, % at 8.34 µM;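 active = mean inhibition above about 93%, with at least 55% of replicates each passing it, limit read from the data, passing the limit was not always enough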
Pf Dd2 growth: P. falciparum Dd2 growth inhibition; AID 1159554; SYBR Green, 72 h; active compounds read low; hit rate 2.3% among 94,000; activity change, % at 10 µM; in the data active = activity change below about -80%
Each line names hits and unclear results; the compound was inactive in the other large screens; ! = a repeat was not active. Compounds with a hit are over-represented: about 6.7% of the library has one in this group of screens.

COc1ccc(NC(=O)N(C)C[C@H]2OCCCC[C@H](C)Oc3ccc(NC(=O)c4ccccc4)cc3C(=O)N([C@@H](C)CO)C[C@H]2C)cc1	Pf Dd2 growth -89 (no result: T cruzi growth)
CCCNC(=O)[C@@H]1[C@@H](CO)[C@@H]2Cn3c(ccc(-c4ccccc4F)c3=O)[C@H]1N2CCC	none
CCC(=O)Nc1ccc2c(c1)C(=O)N(C)[C@@H]1CC[C@@H](CC(=O)NCCOC)O[C@@H]1CO2	none
O=C(C[C@H]1CC[C@@H](NC(=O)Nc2cc(F)ccc2F)[C@@H](CO)O1)Nc1ccc(-c2ccccc2)cc1	none (no result: C diff growth)
N#C[C@H]1[C@H](c2ccc(C#CC3CCCCC3)cc2)[C@@H](CO)N1C(=O)Nc1ccc(F)cc1	Pf Dd2 growth -86.1 (no result: T cruzi growth)
CN1CCCCN2[C@H](CO)[C@H](c3ccc(C#Cc4ccccc4F)cc3)[C@@H]2C1	none
Cc1ccc(-c2ccc3c(c2)O[C@H](CN(C)C(=O)Nc2ccc(C(F)(F)F)cc2)[C@H](C)CN([C@@H](C)CO)S3(=O)=O)cc1	none
C[C@H](CO)N1C[C@H](C)[C@@H](CN(C)S(=O)(=O)c2ccc(Cl)cc2)OCCCC[C@H](C)Oc2ccc(NS(=O)(=O)c3ccc(Cl)cc3)cc2C1=O	none
CCCC(=O)N1CCC2(CC1)CN(S(=O)(=O)c1ccc(C)cc1)[C@@H](CO)c1[nH]c3cc(OC)ccc3c12	Pf Dd2 growth -91.8 (no result: T cruzi growth)
CC(C)NC(=O)N1[C@@H](C#N)[C@@H](c2ccc(C#CC3CCCCC3)cc2)[C@@H]1CO	none
C[C@@H]1CN([C@H](C)CO)C(=O)c2cc(C#CC3(O)CCCC3)cnc2O[C@@H]1CN(C)CC1CC1	none (no result: T cruzi growth)
CN(C)CC(=O)N1[C@@H](C#N)[C@@H](c2ccc(C#CC3CC3)cc2)[C@@H]1CO	none
C[C@H](CO)N1C[C@H](C)[C@H](CN(C)Cc2ccc(C(=O)O)cc2)Oc2c(NC(=O)c3cnccn3)cccc2C1=O	none
Cc1noc(C)c1S(=O)(=O)N(C)C[C@H]1OCCCC[C@H](C)Oc2ccc(NC(=O)Nc3cccc4ccccc34)cc2C(=O)N([C@H](C)CO)C[C@H]1C	Pf Dd2 growth -92 (no result: T cruzi growth)
C[C@@H]1CN([C@@H](C)CO)C(=O)c2cc(NS(=O)(=O)c3ccc(F)cc3)ccc2O[C@H]1CN(C)Cc1ccc(C(=O)Nc2ccccc2N)cc1	Pf Dd2 growth -85 (no result: T cruzi growth)
CN1C(=O)c2cc(NC(=O)c3cnccn3)ccc2OC[C@H]2O[C@@H](CC(=O)N[C@H]3CCN(Cc4ccccc4)C3)CC[C@@H]21	none
C[C@@H]1CN([C@@H](C)CO)C(=O)c2cc(NC(=O)c3ccccc3)ccc2O[C@@H](C)CCCCO[C@@H]1CN(C)C(=O)Nc1cccc2ccccc12	Pf Dd2 growth -87.4
COc1ccc(S(=O)(=O)Nc2ccc3c(c2)C(=O)N([C@@H](C)CO)C[C@H](C)[C@@H](CN(C)S(=O)(=O)c2ccccc2)OCCCC[C@@H](C)O3)cc1	Pf Dd2 growth -88 (no result: T cruzi growth)
C[C@@H]1CN([C@H](C)CO)C(=O)c2cc(NC(=O)c3ccncc3)ccc2O[C@@H](C)CCCCO[C@@H]1CN(C)C(=O)Nc1cccc2ccccc12	Pf Dd2 growth -90.2 (no result: T cruzi growth)
O=C(c1ccccn1)N1C[C@@H]2N[C@H](C1)C2c1ccc(-c2ccccc2F)cc1 (some centres undefined)	none (no result: T cruzi growth)
C[C@H](CO)N1C[C@H](C)[C@H](CN(C)Cc2ccc(-c3ccccc3)cc2)Oc2c(NC(=O)Nc3ccc(F)cc3)cccc2C1=O	none
COc1ccc(S(=O)(=O)N(C)C[C@H]2OCCCC[C@H](C)Oc3ccc(NC(=O)Nc4ccc(C(F)(F)F)cc4)cc3C(=O)N([C@H](C)CO)C[C@H]2C)cc1	Pf Dd2 growth inconclusive
COc1ccc(NC(=O)N(C)C[C@H]2OCCCC[C@@H](C)Oc3ccc(NC(=O)Nc4ccc(C(F)(F)F)cc4)cc3C(=O)N([C@@H](C)CO)C[C@@H]2C)cc1	Pf Dd2 growth -84
CCCC#Cc1ccc([C@H]2[C@H](CO)N3CCCCN(S(=O)(=O)c4ccccc4F)C[C@@H]23)cc1	none
COc1ccc(NC(=O)N(C)C[C@H]2Oc3cc(C#CCN(C)C)ccc3S(=O)(=O)N([C@H](C)CO)C[C@@H]2C)cc1	none
N#C[C@H]1[C@H](c2ccc(C#Cc3ccccc3F)cc2)[C@@H](CO)N1C(=O)C1CCCC1	Pf Dd2 growth -86.9 (no result: T cruzi growth)
C[C@@H]1CN([C@@H](C)CO)C(=O)Cc2cc(NS(=O)(=O)c3cccs3)ccc2O[C@H]1CN(C)Cc1ccc(C(F)(F)F)cc1	none
O=C(Nc1ccc(F)cc1)N1C[C@@H]2[C@H](c3ccccc31)[C@H](CO)N2C(=O)c1ccccc1	none
C[C@@H]1CN([C@@H](C)CO)C(=O)c2cccc(NC(=O)CCCCCC(=O)Nc3ccccc3N)c2O[C@@H]1CN(C)C(=O)Nc1ccc(F)cc1	Pf Dd2 growth -86 (no result: T cruzi growth)
C[C@@H]1CN([C@@H](C)CO)C(=O)c2cc(NC(=O)Nc3ccccc3)ccc2O[C@@H](C)CCCCO[C@H]1CN(C)C(=O)Nc1cccc2ccccc12	none
C[C@@H]1CCCCO[C@H](CN(C)C(=O)Nc2ccc(C(F)(F)F)cc2)[C@@H](C)CN([C@H](C)CO)C(=O)c2cc(NC(=O)Nc3cccc4ccccc34)ccc2O1	Pf Dd2 growth -82
Fc1cccc(CN2[C@@H]3CNC[C@H]2C3c2ccc(-c3cccc(F)c3)cc2)c1 (some centres undefined)	C diff growth -98.9! (no result: T cruzi growth)
N[C@H]1CC[C@H](CCn2cc(C3CC3)nn2)O[C@@H]1CO	none (no result: T cruzi growth)
C[C@@H]1CN([C@@H](C)CO)C(=O)c2cc(C#C[C@@H](C)O)cnc2O[C@@H]1CN(C)C(=O)Nc1ccc(C(F)(F)F)cc1	none (no result: T cruzi growth)
CCc1cnc(N2[C@H](C#N)[C@H](c3ccc(C#CCC4CCCC4)cc3)[C@H]2CO)s1	none
COc1ccc(NC(=O)Nc2ccc3c(c2)CC(=O)N([C@@H](C)CO)C[C@H](C)[C@@H](CN(C)Cc2ccc(C(=O)Nc4ccccc4N)cc2)O3)cc1	Pf Dd2 growth -88 (no result: T cruzi growth)
COc1ccc(CN(C)C[C@H]2OCCCC[C@@H](C)Oc3ccc(NC(=O)Nc4ccc(C(F)(F)F)cc4)cc3C(=O)N([C@@H](C)CO)C[C@@H]2C)cc1	C diff growth -101
CC(C)(C)[S@](=O)N1Cc2cc(C(=O)NC3CCC3)nc(-c3cccc(Br)c3)c2[C@@H]1CCO	Pf Dd2 growth -85.4 (no result: T cruzi growth)
C[C@@H]1CCCCO[C@H](CN(C)C(=O)Nc2cccc3ccccc23)[C@H](C)CN([C@H](C)CO)C(=O)c2cc(NC(=O)Cc3ccccc3)ccc2O1	Pf Dd2 growth -84 (no result: T cruzi growth)
CCCNC(=O)N1[C@H](CO)[C@@H](c2ccccc2)[C@@H]1CNC(=O)c1ccccc1	none
CN(C)CC(=O)N1CC2(C1)[C@H](c1ccccc1)[C@H](CO)N2S(=O)(=O)c1ccccc1	none (no result: T cruzi growth)
C[C@@H]1CN([C@@H](C)CO)C(=O)c2cc(-c3cccnc3)cnc2O[C@@H]1CN(C)C(=O)Nc1ccccc1	none
OC[C@H]1[C@H](c2ccc(-c3cccc(F)c3)cc2)[C@@H]2CN(CCC(F)(F)F)CCCCN12	none
CCCN(C)C[C@H]1OCCCC[C@@H](C)Oc2ccc(NC(=O)c3ccncc3)cc2C(=O)N([C@@H](C)CO)C[C@H]1C	Pf Dd2 growth -87.7
